Screening data (PubChem)
Rows were chosen to be rich in hits. Some 7.9% of all compounds tested hit in one or more screens of this group.
HT1080 IDH1KD tx = toxicity to HT-1080 IDH1 knockdown cells (counter line); HT-1080 IDH1 knockdown viability, ATP luminescence, 48 h; Potency, µM (highest dose often 46.1 µM), without a hit: at the top dose activity, negative = toxicity, usual class: cytotoxic; 360,000 compounds, 2% hits; AID 686971;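 further: 0% = DMSO wells and -100% = cell-free medium wells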
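IDH1KD HT-1080 cells, 750/well, RPMI + 5% FBS; compound pinned after 2 h settling; 48 h, 37 °C; CellTiter-Glo luminescence; % activity normalised to DMSO and no-cell wells; curves fitted, classed by r2 and efficacy.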
HT1080NT lethal = kills 2HG-producing HT-1080-NT fibrosarcoma cells. HT-1080-NT fibrosarcoma viability, CellTiter-Glo ATP luminescence, 48 h. 360,000 compounds, 1.6% hits. Potency, µM (series often up to 46.1 µM), for the others: top-dose activity, negative = less viability, usual class: cytotoxic;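 further: NT is the 2HG producing partner of a matched IDH1 knockdown line; 0% = DMSO-treated cells and -100% = media-only wells without cells; nearly all actives have a fitted effect of over 55% in size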
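Viability by CellTiter-Glo luminescence after 48 h compound exposure at 37C of HT-1080-NT cells (750/well, RPMI, 5% FBS). % activity scaled between DMSO wells and medium-only wells, then curve-fitted and categorized by curve class.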
SW480 rerep = DNA re-replication induction in SW480 cells; 340,000 compounds, 1.8% hits; SW480 DNA re-replication, Hoechst DNA content imaging, 48 h; Potency, µM (doses to about 46.1 µM), inactives show at the highest dose re-replication activation, usual class: activators; further: % of control where 0% means no effect; nearly all actives have a fitted effect of over 55% in size
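Image-based read-out: total Hoechst fluorescence of nuclei (405 nm excitation, 500-530 nm emission), with hits raising the fraction of high-intensity nuclei. SW480 colon cells incubated 48 hr with compounds at 37 C.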
KB-V1 MDR tox = kills drug-selected multidrug resistant KB-V1 cells; 400,000 compounds, 3.4% hits; KB-V1 MDR cells viability, CellTiter-Glo, 72 h; Potency, µM (doses to about 46.1 µM), hits mostly cytotoxic; further: on the % scale 0 is the no-effect control and ±100 the full control effect; nearly all actives have a fitted effect of over 60% in size
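Drug-selected KB-V1 cells, grown in DMEM lacking phenol red with 10% FBS, receive compound titrations; after three days at 37 degrees C, surviving cell ATP is quantified by CellTiter-Glo luminescence and responses normalized and curve-fitted.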
KB-3-1 cytotox = KB-3-1 parental cell cytotoxicity; KB-3-1 viability, CellTiter-Glo ATP luminescence, 72 h; Potency, µM (titrated, usually from 46.1 µM), hits mostly cytotoxic; 400,000 compounds, 1.4% hits; AID 1347075; further: on the % scale 0 is the no-effect control and ±100 the full control effect; nearly all actives have a fitted effect of over 60% in size
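Here the drug-naive KB-3-1 line serves as comparator for MDR sub-line selectivity; cells received compound titrations, 72 h at 37 °C, then CellTiter-Glo readout.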
MCF10A rereplic = induces DNA re-replication in MCF 10a normal breast cells; 350,000 compounds, 2.9% hits; Potency, µM (highest dose often 46.1 µM), for inactives: top-dose activity, positive = re-replication, hits mostly activators; MCF 10A DNA re-replication, Hoechst nuclear intensity, 48 h; further: % of control where 0% means no effect; nearly all actives have a fitted effect of over 50% in size
An asterisk follows results filed as active; i = inactive; ? = inconclusive; nt = no result given; [ ] = another dose, or the depositor's remark. The call rests on the fitted dose curve; in most records, active means well fitted curve in the direction sought with a large enough effect; inconclusive means small, poorly fitted or top-dose-only effect, or another doubt; inactive means no such curve, though single readings can be large; an effect the other way counts as inactive or inconclusive. Potency means the concentration at half of the fitted maximal effect.

SMILES | HT1080 IDH1KD tx | HT1080NT lethal | SW480 rerep | KB-V1 MDR tox | KB-3-1 cytotox | MCF10A rereplic
CCOc1ccc(C(C)=O)cc1COc1cccnc1[N+](=O)[O-] | ? | ? | 21µM* | 12µM* | ? | ?
CCCCCc1nc2sc3c(c2c(=O)n1NC(=O)c1ccc([N+](=O)[O-])cc1)CC(C)(C)OC3 | 5.8µM* | 5.8µM* | -43% | ? | i | ?
CC(C)CNC(=O)c1cccc(NC(=O)c2ccc(Cl)c([N+](=O)[O-])c2)c1 | 0% | -3% | 7% | 21µM* | i | ?
COc1cccc(CNc2cccc(C(F)(F)F)c2)c1O | -16% | -20% | -18% | i | 21µM* | -1%
N#Cc1nc(Cc2ccccc2)oc1NCCCn1ccnc1 | -2% | 18% | 16µM* | i | i | ?
Nc1nc(COC(=O)CCC(=O)c2ccccc2)nc(Nc2ccccc2)n1 | -1% | 6% | -46% | i | i | 13%
Cc1ccc(C(C)C)c(OCC(=O)Nc2ccc3c(c2)nc(CN2CCCC2)n3C)c1 | 23µM* | 16µM* | 10% | i | ? | ?
Cc1ccc(S(=O)(=O)C(CNC(=O)COc2ccccc2)c2cccs2)cc1 (centres undefined) | nt | nt | nt | i | i | nt
COC(=O)c1c(NC(=O)c2ccccc2)sc(Cc2ccccc2)c1C | 10% | 11% | 10% | 13µM* | i | ?
CC(=O)Nc1ccc(CN2CCc3c([nH]c4ccccc34)C2c2ccccn2)cc1 (centres undefined) | 18µM* | 23µM* | ? | ? | ? | 22%
CCN1CC=C2C(C#N)=C(N)C(C#N)(C#N)C(c3cc(Cl)ccc3Cl)C2C1 (centres undefined) | ? | -13% | 8% | i | i | 16µM*
CCOC(=O)N(C)c1c(CC)nc2c(OCc3ccc(Cl)cc3Cl)cccn12 | ? | ? | nt | i | i | nt
O=S(=O)(c1ccccc1)N1CCN(C2CCN(Cc3ccccc3)CC2)CC1 | -6% | -2% | ? | i | i | 26%
CCn1c(=O)c([N+](=O)[O-])c(Cl)c2ccccc21 | 3.7µM* | ? | 8.2µM* | i | ? | 26%
CC(C)C(=O)N1CCCC1(C)C(=O)Nc1ccc(F)cc1 (centres undefined) | 27% | 14% | nt | i | i | nt
N#CC1C=Cc2ccccc2N1C(=O)c1ccccc1 (centres undefined) | ? | -22% | 15% | i | i | 14%
COc1cccc(NC(=S)N2CCn3cccc3C2c2cccnc2)c1 (centres undefined) | -14% | -3% | -8% | i | i | 5%
COc1ccc(-n2ncc(C(=O)N3CCN(c4ncccn4)CC3)c2C2CCN(C(=O)OC(C)(C)C)CC2)cc1 | nt | nt | nt | i | i | nt
Cc1ccc(CN(Cc2cccnc2)C(=O)CN2C(=O)COc3ccccc32)o1 | 11% | 8% | -3% | i | i | 0%
Cc1c(Cl)cccc1NC(=O)CSc1ncc(S(=O)(=O)c2ccc(C(C)C)cc2)c(=O)[nH]1 | nt | nt | nt | i | i | nt
CCn1c(/C=C/c2cccc([N+](=O)[O-])c2)nc2ccccc2c1=O | 9% | 14% | 3% | 21µM* | ? | 15%
CN(CCc1ccccc1)C(C(=O)Nc1ccc2c(c1)OCCO2)c1ccnc2ccccc12 (centres undefined) | ? | ? | nt | 23µM* | ? | nt
CCN(CC)c1nc2ccccc2nc1C(C#N)C(=O)NCCc1ccccc1 (centres undefined) | 1% | -3% | ? | i | i | 18µM*
Cc1ccc(-n2nc(C)cc2Nc2ncc(Cl)cc2Cl)cc1 | -4% | -1% | ? | 21µM* | i | ?
COC(=O)c1cc2c(ccn2-c2ccc(F)cc2)n1CC(C)C | 7% | 16% | ? | i | i | 23µM*
SMILES | HT1080 IDH1KD tx | HT1080NT lethal | SW480 rerep | KB-V1 MDR tox | KB-3-1 cytotox | MCF10A rereplic
CN(/N=C/c1ccc(N(C)C)cc1)C1=NS(=O)(=O)c2ccccc21 | ? | ? | 7.3µM* | i | ? | 8.2µM*
COc1cc2c(c(OC)c1)C(c1cc(OC)c(OC)c(OC)c1)CC(=O)N2 (centres undefined) | nt | nt | nt | i | i | nt
Cc1ccc(Cc2c(C3CCCCC3)nc3ccc(C)cn23)cc1 | ? | ? | nt | i | i | nt
COc1ccccc1C(=O)Nc1nnc(SCC(=O)Nc2ccc3c(c2)oc2ccccc23)s1 | -7% | -13% | 0% | 18µM* | i | 3%
COc1cccc(N2CCN(C(=O)c3ccc(Cn4c(=O)[nH]c5cc(OC)c(OC)cc5c4=O)cc3)CC2)c1 | nt | nt | nt | i | i | nt
CC(=N/O)/C(C)=N\NC(=O)c1ccccn1 | -13% | -7% | -4% | i | i | 1%
COc1ccc(N2CCN(C(CNC(=O)CC(C)C)c3ccc4c(c3)OCO4)CC2)cc1 (centres undefined) | nt | nt | nt | i | i | nt
CCc1nnc(NC(=O)CSc2nc3c([nH]c4ccccc43)c(=O)n2-c2ccc(F)cc2)s1 | nt | nt | nt | i | i | nt
C=Cc1ccc(Cn2c(=O)n(CC3CCC(C(=O)NC(C)C)CC3)c(=O)c3sccc32)cc1 (centres undefined) | nt | nt | nt | i | i | nt
COC(=O)c1ccc(COc2ccccc2/C=C(\C#N)C(=O)Nc2c(C)cc(C)cc2C)cc1 | 18µM* | 9.2µM* | 8.2µM* | 16µM* | 12µM* | 5.8µM*
CCCCCNC1=CC(=O)CC(c2ccccc2)C1 (centres undefined) | -11%[9.24 µM] | ? | ? | 15µM* | ? | ?
Nc1c(Cl)cc(/C=C2\C=Cc3ccccc32)cc1Cl | nt | nt | nt | i | i | nt
CCOC(=O)c1ccc(Nc2nc(-c3cccnc3)nc3ccccc23)cc1 | ? | 15µM* | ? | i | i | 18µM*
CC(C(=O)NC(=O)NC1CCCCC1)N1CCN(C(c2ccccc2)c2ccccc2)CC1 (centres undefined) | 6% | -1% | 0% | 9.2µM* | ? | 2%
CCN(CC)S(=O)(=O)c1ccc(OC)c(NC(=O)c2cc([N+](=O)[O-])ccc2N2CCOCC2)c1 | 0% | -3% | nt | i | i | nt
COc1cc2c(cc1OC)/C(=C/c1ccc(Br)cc1)C(=O)OC2 | ? | ? | ? | ? | 21µM* | ?
